Only a selection was taken, and the strongest signals are over-represented in it overall.
Key:
Assay in all cases: glycan array binding signal (z-score within array); higher = stronger binding
Conditions in all cases: glycan notation: IUPAC condensed, linker removed
[1] = target: Fuc(a1-2)Gal(b1-3)GalNAc(b1-3)Gal(a1-4)Gal(b1-4)Glc
Summary of the method: (§1)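 Glycan array data were curated from 3228 arrays in the Consortium for Functional Glycomics database and kept only where the protein sequence was available. Glycan names were converted to IUPAC-condensed notation, and columns mapping to the same glycan were averaged. The binding signal is a within-array Z-score, averaged across arrays of the same protein sequence at different concentrations or buffers and across linkers. Negative Z-scores can be read as non-binding.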

[2] = target: Fuc(a1-2)Gal(b1-3)[Fuc(a1-4)]GlcNAc
Summary of the method: as §1

[3] = target: Fuc(a1-2)Gal(b1-3)[Fuc(a1-4)]GlcNAc(b1-2)Man(a1-3)[Fuc(a1-2)Gal(b1-3)[Fuc(a1-4)]GlcNAc(b1-2)Man(a1-3)]Man(b1-4)GlcNAc(b1-4)GlcNAc
Summary of the method: as §1

[4] = target: Fuc(a1-2)Gal(b1-3)[Fuc(a1-4)]GlcNAc(b1-3)[Gal(b1-4)GlcNAc(b1-6)]Gal(b1-4)Glc
Summary of the method: as §1

[5] = target: Fuc(a1-2)Gal(b1-4)GlcNAc(b1-2)Man
Summary of the method: as §1

[6] = target: Fuc(a1-2)[Gal(a1-3)]Gal(b1-3)GlcNAc(b1-6)GalNAc
Summary of the method: as §1

[7] = target: Fuc(a1-2)[Gal(a1-3)]Gal(b1-4)[Fuc(a1-3)]GlcNAc(b1-3)GalNAc
Summary of the method: as §1

[8] = target: Fuc(a1-2)[GalNAc(a1-3)]Gal(b1-3)GlcNAc(b1-6)GalNAc
Summary of the method: as §1

[9] = target: Fuc(a1-2)[GalNAc(a1-3)]Gal(b1-4)Glc
Summary of the method: as §1

[10] = target: Gal(a1-3)Gal(b1-3)GlcNAc(b1-2)Man(a1-3)[Gal(a1-3)Gal(b1-3)GlcNAc(b1-2)Man(a1-6)]Man(b1-4)GlcNAc(b1-4)GlcNAc
Summary of the method: as §1

[11] = target: Gal(a1-3)Gal(b1-3)[Fuc(a1-4)]GlcNAc(b1-2)Man(a1-3)[Gal(a1-3)Gal(b1-3)[Fuc(a1-4)]GlcNAc(b1-2)Man(a1-6)]Man(b1-4)GlcNAc(b1-4)GlcNAc
Summary of the method: as §1

[12] = target: Gal(a1-3)Gal(b1-4)[Fuc(a1-3)]GlcNAc(b1-2)Man(a1-3)[Gal(a1-3)Gal(b1-4)[Fuc(a1-3)]GlcNAc(b1-2)Man(a1-6)]Man(b1-4)GlcNAc(b1-4)GlcNAc
Summary of the method: as §1

[13] = target: Gal(a1-4)Gal(b1-4)GlcNAc(b1-3)Gal(b1-4)Glc
Summary of the method: as §1

Gal(a1-6)Glc = target: Gal(a1-6)Glc
Summary of the method: as §1

Gal(b1-3)GalNAc(b1-3)Gal = target: Gal(b1-3)GalNAc(b1-3)Gal
Summary of the method: as §1

[14] = target: Gal(b1-3)GalNAc(b1-3)Gal(a1-4)Gal(b1-4)Glc
Summary of the method: as §1

[15] = target: Gal(b1-3)GlcNAc(b1-2)Man(a1-3)[Gal(b1-3)GlcNAc(b1-2)Man(a1-6)]Man(b1-4)GlcNAc(b1-4)[Fuc(a1-6)]GlcNAc
Summary of the method: as §1

[16] = target: Gal(b1-3)GlcNAc(b1-3)Gal(b1-4)GlcNAc(b1-2)Man(a1-3)[Gal(b1-3)GlcNAc(b1-3)Gal(b1-4)GlcNAc(b1-2)Man(a1-6)]Man(b1-4)GlcNAc(b1-4)GlcNAc
Summary of the method: as §1

[17] = target: Gal(b1-3)GlcNAc(b1-3)Gal(b1-4)[Fuc(a1-3)]GlcNAc(b1-6)[Gal(b1-3)GlcNAc(b1-3)]Gal(b1-4)Glc
Summary of the method: as §1

[18] = target: Gal(b1-3)GlcNAc(b1-3)GalNAc
Summary of the method: as §1

[19] = target: Gal(b1-3)GlcNAc(b1-6)[Gal(b1-3)]GalNAc
Summary of the method: as §1

[20] = target: Gal(b1-3)[Fuc(a1-4)]GlcNAc(b1-6)GalNAc
Summary of the method: as §1

Gal(b1-4)Glc6S = target: Gal(b1-4)Glc6S
Summary of the method: as §1

[21] = target: Gal(b1-4)GlcNAc(b1-2)Man(a1-3)[Gal(b1-4)GlcNAc(b1-2)Man(a1-6)]Man(b1-4)GlcNAc(b1-4)[Fuc(a1-6)]GlcNAc
Summary of the method: as §1

[22] = target: Gal(b1-4)GlcNAc(b1-2)[Gal(b1-4)GlcNAc(b1-4)]Man(a1-3)[GlcNAc(b1-4)][Gal(b1-4)GlcNAc(b1-2)Man(a1-6)]Man(b1-4)GlcNAc(b1-4)GlcNAc
Summary of the method: as §1

[23] = target: Gal(b1-4)GlcNAc(b1-3)Gal(b1-4)GlcNAc(b1-2)Man(a1-3)[Gal(b1-4)GlcNAc(b1-3)Gal(b1-4)GlcNAc(b1-2)Man(a1-6)]Man(b1-4)GlcNAc(b1-4)GlcNAc
Summary of the method: as §1

[24] = target: Gal(b1-4)GlcNAc(b1-3)Gal(b1-4)GlcNAc(b1-2)Man(a1-3)[Gal(b1-4)GlcNAc(b1-3)Gal(b1-4)GlcNAc(b1-2)Man(a1-6)]Man(b1-4)GlcNAc(b1-4)[Fuc(a1-6)]GlcNAc
Summary of the method: as §1

B1: SUN4 (Saccharomyces cerevisiae), P53616 (protein)
chain: MGSSHHHHHHSSGLVPRGSHNGSIYGDLADFSGPYEKFEDGTIPCGQFPSGQGVIPISWLDEGGWSGVENTDTSTGGSCKEGSYCSYACQPGMSKTQWPSDQPSDGRSIGGLLCKDGYLYRSNTDTDYLCEWGVDAAYVVSELSNDVAICRTDYPGTENMVIPTYVQAGDSLPLTVVDQDTYYTWQGLKTSAQYYVNNAGISVEDACVWGSSSSGVGNWAPLNFGAGSSDGVAYLSLIPNPNNGNALNFNVKIVAADDSSTVNGECIYENGSFSGGSDGCTVSVTAGKAKFVLYN
[1]
  glycan array binding signal (z-score): 0.954
[2]
  glycan array binding signal (z-score): -0.752
[3]
  glycan array binding signal (z-score): -0.207
[4]
  glycan array binding signal (z-score): 0.297
[5]
  glycan array binding signal (z-score): 0.324
[6]
  glycan array binding signal (z-score): -0.368
[7]
  glycan array binding signal (z-score): -0.487
[8]
  glycan array binding signal (z-score): -0.525
[9]
  glycan array binding signal (z-score): -0.935
[10]
  glycan array binding signal (z-score): 1.63
[11]
  glycan array binding signal (z-score): 1.91
[12]
  glycan array binding signal (z-score): 3.09
[13]
  glycan array binding signal (z-score): -0.077
Gal(a1-6)Glc
  glycan array binding signal (z-score): -1.22
Gal(b1-3)GalNAc(b1-3)Gal
  glycan array binding signal (z-score): -0.668
[14]
  glycan array binding signal (z-score): 0.295
[15]
  glycan array binding signal (z-score): -0.257
[16]
  glycan array binding signal (z-score): 0.342
[17]
  glycan array binding signal (z-score): -0.488
[18]
  glycan array binding signal (z-score): -0.163
[19]
  glycan array binding signal (z-score): 0.101
[20]
  glycan array binding signal (z-score): 0.835
Gal(b1-4)Glc6S
  glycan array binding signal (z-score): -0.03
[21]
  glycan array binding signal (z-score): 0.829
[22]
  glycan array binding signal (z-score): 0.208
[23]
  glycan array binding signal (z-score): 2.66
[24]
  glycan array binding signal (z-score): 2

— the supplement of paper PMC8728848
